Consider 38 compounds from PubChem BioAssay.

Several values for one entry are separate records, joined by “and”; a condition that tells them apart may be missing. Identical values can stand only once. A number with no mark means an inactive call. Activity calls are given as the source filed them.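 How the source made its calls: active means inhibition at or above 50% relative to wild type and mutant plate controls; inactive means inhibition below 50%.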

A short description of this test: loss of swimming-algae plug formation – whole organism, Chlamydomonas reinhardtii, WT vs cilia-less mutant, absorbance, 96-well, primary screen (AID 463189).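 Further: 0% = wild type cc124 cells in DMSO and 100% = ciliumless bld1 mutant cells.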 The following applies: Chlamydomonas reinhardtii gravitaxis, OD600 absorbance, 2 days; at 10 µM; active compounds read high.
By inhibition is commonly meant the drop in the measured response relative to a control, in per cent. As to `CCCCCCCCC(=O)NCc1ccc(O)c(OC)c1`, the inhibition was 12.3%.

As for `CN1CCc2cccc(Cl)c2CC1`, the inhibition was 9.04%. With `Oc1ccc2c3c1O[C@H]1c4[nH]c5ccccc5c4C[C@@]4(O)C(C2)N(CC2CC2)CCC314` (stereo partly drawn) the figure was 3.32%; with `CCCN1CCC[C@@H](c2cccc(C#N)c2)C1`, 9.39%; with `CC(C)(C)c1o[nH]c(=O)c1CC(N)C(=O)O` (stereo not drawn), 0.571%. For `CN(C(=O)Cc1ccc(Cl)c(Cl)c1)C(CN1CCCC1)c1cccc(OCC(=O)O)c1` (stereo not drawn), the inhibition is 4.68%. In the case of `NCCc1c[nH]c2ccc(C(N)=O)cc12`, the inhibition is 4.98%. With `CC[N+](CC)(CC)CC` the figure was 6.89%; with `CO[C@H]1CC=C2CCN3CCC4=C(CC(=O)OC4)[C@]23C1`, 0.879%; with `COc1ccccc1N1CCNCC1`, 6.65%. As for `COC(=O)C1=CCCN(C)C1`, the inhibition is -3.75%. `C[C@]12CCC3C(CC[C@H]4C[C@H](O)CC[C@]34C)C1CC[C@@H]2C(=O)CO` (stereo partly drawn): the inhibition was 4.52%.

In the case of `O=C(O)C1C2CCC(O2)C1C(=O)O` (stereo not drawn), the inhibition is -11.7%. Take `O=C1C=CC(=O)C=C1`: the inhibition was -11.2%. With `c1ccc2c(c1)[I+]c1ccccc1-2`, the inhibition is 152% (active).

For `C[N+](C)(C)CCOC(=O)CBr`, the inhibition is 0.371%. For `CCCN(CCC)[C@H]1CCc2c(F)ccc(O)c2C1`, the inhibition is -6.79%. Regarding `c1ccc2c(N3CCNCC3)cccc2c1`, the inhibition was 5.44%. On to `NCCc1c[nH]c2ccc(O)cc12`, for which the inhibition was -4.38%.

`OCc1cnc[nH]1`: the inhibition is 3.19%. For `NC(N)=Nc1ccc2[nH]c3c(c2c1)C[C@@]1(O)[C@H]2Cc4ccc(O)c5c4[C@@]1(CCN2CC1CC1)[C@H]3O5` the value was -0.588%. On to `C[C@@H]1O[C@@H](O[C@H]2C[C@@H](O)[C@]3(CO)[C@H]4[C@H](O)C[C@]5(C)[C@@H](C6=CC(=O)OC6)CC[C@]5(O)[C@@H]4CC[C@]3(O)C2)[C@H](O)[C@H](O)[C@H]1O`, for which the inhibition was 6.79%.

For the compound `CN[C@@H](C)[C@H](O)c1ccccc1`, the inhibition is -4.11%. With `Nc1ncnc2c1ncn2[C@@H]1O[C@H](COP(=O)(O)CP(=O)(O)OP(=O)(O)O)[C@H](O)C1O` (stereo partly drawn) the figure was 8.43%; with `NC(=NCCC[C@H](N)C(=O)O)N[N+](=O)[O-]`, 2.94%.

As to `C[C@]12N[C@H](Cc3ccccc31)c1ccccc12`, the inhibition is -0.308%. In the case of `S=C=Nc1cccc(C2(N3CCCCC3)CCCCC2)c1`, the inhibition is 10.2%. With `Cc1nccc2c1[nH]c1ccccc12`, the inhibition is 10.4%. For `CC12CCC3C(CCC4=C(O)C(=O)CCC43C)C1CCC2=O` (stereo not drawn) the value was 12.9%; for `C[N+](C)(C)CC(=O)O`, 3.38%; for `COc1ccc2c3c1O[C@H]1C(=O)CC[C@@]4(O)C(C2)N(CC2CC2)CCC314` (stereo partly drawn), 3.52%. Turning to `O=C(O)[C@@H]1CCN1`, the inhibition is 2.04%. For `CCCn1c(=O)c2[nH]c(C3CCCC3)nc2n(CCCOC(=O)c2ccc(S(=O)(=O)F)cc2)c1=O` the value was 0.089%; for `CCn1cc(C(=O)O)c(=O)c2ccc(C)nc21`, -5.13% and 33.3%. With `CCCN1CCO[C@@H]2c3cc(O)ccc3OC[C@H]21` the figure was 3.37% and -1.05%; with `CN(N=O)c1ccc(O)c(O)c1`, 1.04%. Turning to `C[N+]1(C)C2CC(OC(=O)[C@H](CO)c3ccccc3)CC1C1OC12` (stereo partly drawn), the inhibition is -8.63% and 9.74%.

In the case of `N[C@@]1(C(=O)O)CC[C@@H](C(=O)O)C1`, the inhibition is 5%.
